# Laboratory results taken from PubChem BioAssay AID1159580 (chemical genetic matrix, 2015).
# Values joined by “and” are separate entries in the source; they are usually repeats but may differ in a detail not shown here. Equal values may be shown once. Hit rate of the full screen: of about 5,500 compounds, about 2,000 (36%) were called active. Not shown: some 18% with an inconclusive outcome. Rule as the data show it: active = normalized growth mostly below about 0.91 (no sharp cut-off); inconclusive = no clear call, values can overlap the other calls; inactive = mostly above about 0.92. Some of the results follow. The source holds several records for some structures; these can differ, active in one and inactive in another.
# Experiment: chemical genetic growth profiling, strain panel (AID 1159580);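 also: tested at 20 µM; growth read once vehicle control cultures reached saturation at 30 °C; 1 = growth at the plate median or of vehicle wells; lower values mean less growth of the strain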
# Conditions: S. cerevisiae deletion strains, growth OD
structure (smiles),measurement,setting,value
Cc1ccc(Cl)c(Nc2ccccc2C(=O)O)c1Cl,normalized growth,"locus YAL013W, strain DEP1, stronger effect = lower value",0.938 (inactive)
same,normalized growth,"locus YAL021C, strain ccr4, stronger effect = lower value",0.917 (inactive)
same,normalized growth,"locus YAL026C, strain drs2, stronger effect = lower value",0.787 (active)
same,normalized growth,"locus YAL030W, strain snc1, stronger effect = lower value",0.876 (active)
same,normalized growth,"locus YAL040C, strain CLN3, stronger effect = lower value",0.916 (inactive)
same,normalized growth,"locus YBL061C, strain skt5, stronger effect = lower value",0.884 (active)
same,normalized growth,"locus YBR009C, strain hhf1, stronger effect = lower value",0.856 (active)
same,normalized growth,"locus YBR021W, strain FUR4, stronger effect = lower value",0.954 (inactive)
same,normalized growth,"locus YBR023C, strain chs3, stronger effect = lower value",0.852 (active)
same,normalized growth,"locus YBR171W, strain sec66, stronger effect = lower value",0.817 (active)
same,normalized growth,"locus YBR229C, strain ROT2, stronger effect = lower value",0.884 (active)
same,normalized growth,"locus YBR231C, strain swc5, stronger effect = lower value",0.885 (active)
same,normalized growth,"locus YBR279W, strain paf1, stronger effect = lower value",0.867 (active)
same,normalized growth,"locus YCL011C, strain gbp2, stronger effect = lower value",0.852 (active)
same,normalized growth,"locus YCL016C, strain dcc1, stronger effect = lower value",0.818 (active)
same,normalized growth,"locus YCL029C, strain bik1, stronger effect = lower value",0.887 (active)
same,normalized growth,"locus YCL061C, strain MRC1 (second series), stronger effect = lower value",0.965 (inactive)
same,normalized growth,"locus YCL061C, strain MRC1, stronger effect = lower value",0.891 (active)
same,normalized growth,"locus YCL069W, strain vba3, stronger effect = lower value",0.866 (active)
same,normalized growth,"locus YCR088W, strain abp1, stronger effect = lower value",0.876 (active)
same,normalized growth,"locus YDL005C, strain med2, stronger effect = lower value",0.895 (active)
same,normalized growth,"locus YDL035C, strain GPR1, stronger effect = lower value",0.939 (inactive)
same,normalized growth,"locus YDL040C, strain nat1, stronger effect = lower value",0.894 (active)
same,normalized growth,"locus YDL074C, strain BRE1, stronger effect = lower value",0.799 (inactive)
same,normalized growth,"locus YDL101C, strain DUN1, stronger effect = lower value",0.957 (inactive)
same,normalized growth,"locus YDL185W, strain tfp1, stronger effect = lower value",0.953 (inactive)
same,normalized growth,"locus YDL192W, strain arf1, stronger effect = lower value",0.824 (active)
same,normalized growth,"locus YDR001C, strain nth1, stronger effect = lower value",0.871 (active)
same,normalized growth,"locus YDR069C, strain doa4, stronger effect = lower value",0.928 (inactive)
same,normalized growth,"locus YDR101C, strain arx1, stronger effect = lower value",0.906 (active)
same,normalized growth,"locus YDR137W, strain rgp1, stronger effect = lower value",0.455 (active)
same,normalized growth,"locus YDR150W, strain NUM1, stronger effect = lower value",0.879 (active) and 0.942 (inactive)
same,normalized growth,"locus YDR159W, strain sac3, stronger effect = lower value",0.766 (active)
same,normalized growth,"locus YDR162C, strain NBP2, stronger effect = lower value",0.794 (active)
same,normalized growth,"locus YDR195W, strain ref2",1.11 (inactive)
same,normalized growth,"locus YDR297W, strain sur2, stronger effect = lower value",0.908 (active)
same,normalized growth,"locus YDR318W, strain mcm21, stronger effect = lower value",0.83 (active)
same,normalized growth,"locus YDR334W, strain swr1, stronger effect = lower value",0.879 (active)
same,normalized growth,"locus YDR335W, strain msn5, stronger effect = lower value",0.896 (active)
same,normalized growth,"locus YDR363W, strain ESC2, stronger effect = lower value",0.985 (inactive)
same,normalized growth,"locus YDR388W, stronger effect = lower value",0.87 (active)
same,normalized growth,"locus YDR392W, strain spt3, stronger effect = lower value",0.188 (active)
same,normalized growth,"locus YDR502C, strain sam2, stronger effect = lower value",0.835 (active)
same,normalized growth,"locus YEL003W, strain gim4, stronger effect = lower value",0.904 (active)
same,normalized growth,"locus YEL037C, strain rad23, stronger effect = lower value",0.901 (active)
same,normalized growth,"locus YEL061C, strain CIN8 (second series), stronger effect = lower value",0.885 (active)
same,normalized growth,"locus YEL061C, strain CIN8, stronger effect = lower value",0.888 (active)
same,normalized growth,"locus YER002W, strain NOP16, stronger effect = lower value",0.926 (inactive)
same,normalized growth,"locus YER015W, strain faa2, stronger effect = lower value",0.926 (active)
same,normalized growth,"locus YER016W, strain bim1, stronger effect = lower value",0.91 (active)
same,normalized growth,"locus YER110C, stronger effect = lower value",0.866 (active)
same,normalized growth,"locus YER111C, strain swi4, stronger effect = lower value",0.876 (active)
same,normalized growth,"locus YER155C, strain BEM2 (second series), stronger effect = lower value",0.644 (active)
same,normalized growth,"locus YER155C, strain BEM2, stronger effect = lower value",0.839 (active)
same,normalized growth,"locus YER167W, strain BCK2, stronger effect = lower value",0.905 (inactive)
same,normalized growth,"locus YFR010W, strain ubp6, stronger effect = lower value",0.931 (inactive)
same,normalized growth,"locus YGL078C, strain dbp3, stronger effect = lower value",0.969 (inactive)
same,normalized growth,"locus YGL086W, strain mad1, stronger effect = lower value",0.905 (active)
same,normalized growth,"locus YGL167C, strain pmr1, stronger effect = lower value",0.829 (active)
same,normalized growth,"locus YGL173C, strain kem1, stronger effect = lower value",0.85 (active)
same,normalized growth,"locus YGL227W, strain vid30, stronger effect = lower value",0.906 (active)
same,normalized growth,"locus YGL240W, strain doc1, stronger effect = lower value",0.91 (inactive)
same,normalized growth,"locus YGL248W, strain PDE1, stronger effect = lower value",0.899 (inactive)
same,normalized growth,"locus YGL253W, strain hxk2, stronger effect = lower value",0.81 (active)
same,normalized growth,"locus YGR078C, strain PAC10, stronger effect = lower value",0.926 (inactive)
same,normalized growth,"locus YGR135W, strain pre9, stronger effect = lower value",0.795 (active)
same,normalized growth,"locus YGR229C, strain SMI1, stronger effect = lower value",0.841 (inactive)
same,normalized growth,"locus YGR252W, strain gcn5, stronger effect = lower value",0.834 (inactive)
same,normalized growth,"locus YHR013C, strain ard1, stronger effect = lower value",0.793 (active)
same,normalized growth,"locus YHR027C, strain rpn1, stronger effect = lower value",0.903 (active)
same,normalized growth,"locus YHR030C, strain SLT2, stronger effect = lower value",0.901 (active) and 0.983 (inactive)
same,normalized growth,"locus YHR079C, strain IRE1 (second series), stronger effect = lower value",0.876 (active)
same,normalized growth,"locus YHR079C, strain IRE1, stronger effect = lower value",1.03 (inactive)
same,normalized growth,"locus YHR094C, strain hxt1, stronger effect = lower value",0.869 (active)
same,normalized growth,"locus YHR129C, strain ARP1, stronger effect = lower value",0.91 (active)
same,normalized growth,"locus YHR142W, strain chs7, stronger effect = lower value",0.737 (active)
same,normalized growth,"locus YHR200W, strain rpn10, stronger effect = lower value",0.882 (active)
same,normalized growth,"locus YIL066C, strain RNR3, stronger effect = lower value",0.881 (inactive)
same,normalized growth,"locus YIL073C, strain SPO22, stronger effect = lower value",0.735 (inactive)
same,normalized growth,"locus YIL125W, strain kgd1, stronger effect = lower value",0.981 (inactive)
same,normalized growth,"locus YIR030C, strain dcg1, stronger effect = lower value",0.868 (active)
same,normalized growth,"locus YJL092W, strain hpr5, stronger effect = lower value",0.872 (active)
same,normalized growth,"locus YJL095W, strain BCK1 (second series), stronger effect = lower value",0.822 (active)
same,normalized growth,"locus YJL095W, strain BCK1, stronger effect = lower value",0.664 (active) and 0.986 (inactive)
same,normalized growth,"locus YJL115W, strain asf1, stronger effect = lower value",0.934 (inactive)
same,normalized growth,"locus YJL129C, strain trk1, stronger effect = lower value",0.644 (active)
same,normalized growth,"locus YJL134W, strain LCB3, stronger effect = lower value",0.906 (active)
same,normalized growth,"locus YJL154C, strain vps35, stronger effect = lower value",0.891 (active)
same,normalized growth,"locus YJL164C, strain tpk1, stronger effect = lower value",0.866 (active)
same,normalized growth,"locus YJL166W, strain qcr8, stronger effect = lower value",0.864 (active)
same,normalized growth,"locus YJL168C, strain set2, stronger effect = lower value",0.892 (active)
same,normalized growth,"locus YJL187C, strain SWE1 (second series), stronger effect = lower value",0.897 (inactive)
same,normalized growth,"locus YJL187C, strain SWE1, stronger effect = lower value",0.891 (active)
same,normalized growth,"locus YJR043C, strain POL32, stronger effect = lower value",0.956 (inactive)
